TDP1 cell noCPT – qHTS for Inhibitors of human tyrosyl-DNA phosphodiesterase 1 (TDP1): qHTS in cells in absence of CPT | DT40 Tdp1-/- hTDP1 cells, no CPT, ATP luminescence, 48 h | Potency, µM (titrated, usually from 46.2 µM), without a hit: at the highest dose activity change, negative = growth inhibition, hits mostly inhibitors | 420,000 tested, 15% active | AID 686978, 2013; further: potency means the concentration at half of the fitted maximal effect; nearly all actives have a fitted effect of over 55% in size
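Luminescent ATP content (CellTiter-Glo) served as the growth readout. Knockout chicken DT40 cells expressing human TDP1 were exposed to compounds without camptothecin for a minimum 48 hr at 37 °C.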
ELG1 repair inh – inhibitors of ELG1-dependent DNA repair in HEK293T cells; HEK293T ELG1-luciferase reporter, luminescence, 16 h; DNA damage induced by 5-fluorouridine; Potency, µM (top dose mostly 46.1 µM), inactives show at the top dose activity change, negative = inhibition, usual class: inhibitors; 330,000 tested, 2.3% active; AID 504467; further: potency means the concentration at half of the fitted maximal effect; nearly all actives have a fitted effect of over 55% in size
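Quantitative HTS, concentration-response format. 2,000 cells/well co-treated with 5-fluorouridine and compound, 16 hr in 5% CO2 at 37 °C; ONE-Glo luminescence read after 30 min.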
HT1080-NT tox – kills 2HG-producing HT-1080-NT fibrosarcoma cells | HT-1080-NT fibrosarcoma viability, CellTiter-Glo ATP luminescence, 48 h | Potency, µM (top dose mostly 46.1 µM), without a hit: at the highest dose activity, negative = less viability, most hits filed as cytotoxic | 360,000 tested, 1.6% active | AID 686970;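 further: NT is the 2HG producing partner of a matched IDH1 knockdown line; potency means the concentration at half of the fitted maximal effect; 0% = DMSO-treated cells and -100% = media-only wells without cells; nearly all actives have a fitted effect of over 55% in size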
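Viability by CellTiter-Glo luminescence after 48 h compound exposure at 37C of HT-1080-NT cells (750/well, RPMI, 5% FBS). % activity scaled between DMSO wells and medium-only wells, then curve-fitted and categorized by curve class.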
HT1080 IDH1KD tx – kills HT-1080 cells with IDH1 knockdown. 360,000 tested, 2% active. Potency, µM (doses to about 46.1 µM), for the others: at the highest dose activity, negative = toxicity, actives largely listed as cytotoxic. HT-1080 IDH1 knockdown viability, ATP luminescence, 48 h;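 further: potency means the concentration at half of the fitted maximal effect; 0% = DMSO wells and -100% = cell-free medium wells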
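In this qHTS, HT-1080 cells depleted of IDH1 are exposed for 48 h at 37 °C to compound titrations. Toxicity is scored from CellTiter-Glo luminescence, with DMSO as full viability and medium alone as none.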
IL-1B inflam inh – blocks inflammasome-driven IL-1 beta release; THP-1 LPS/ATP IL-1B secretion, AlphaLISA, 16 h; active compounds read low; activity change, % at 57.5 µM; 360,000 tested, 4.7% active; AID 743279; in the data active means activity change below about -50%; inconclusive means mostly about -30% to -49%
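THP-1 cells pretreated 1 hr with compounds (up to 57.5 uM final), then stimulated with LPS (250 ng/mL final) plus ATP (1.25 mM final); secreted IL-1B measured by AlphaLISA after 16 hr, decreased signal indicating inhibition.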
DT40 TDP1 CPT – DT40-hTDP1 cell growth loss with CPT. 420,000 tested, 12% active. chicken DT40 Tdp1-/-;hTDP1 cells + 20 nM CPT, ATP luminescence, 48 h. Potency, µM (series often up to 46.2 µM), for inactives: at the top dose activity change, negative = growth inhibition, usual class: inhibitors; further: potency means the concentration at half of the fitted maximal effect; nearly all actives have a fitted effect of over 55% in size
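Cell growth measured by CellTiter-Glo luminescence after a minimum 48 h, 37 C compound exposure with 20 nM CPT in Tdp1-knockout DT40 cells stably expressing hTDP1, seeded 400/well; qHTS titration format.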
* hit, by the source's call; [ ] = another dose, or the depositor's remark. Sampled rows, rich in hits. Any-hit rate of the full collection: about 19%. Unless noted, the call rests on the fitted dose curve; in most records, active means well fitted curve in the direction sought with a large enough effect; inconclusive means small, poorly fitted or top-dose-only effect, or another doubt; inactive means no such curve, though single readings can be large; an effect the other way counts as inactive or inconclusive. Unless noted, on the % scale 0 is the no-effect control and ±100 the full control effect.

What do the screens show for `Cc1ccc(NC(=S)N2CCC(c3nc4ccccc4s3)CC2)cc1`?
TDP1 cell noCPT: inconclusive; ELG1 repair inh: inconclusive; HT1080-NT tox: inconclusive; HT1080 IDH1KD tx: 4%[9.24 µM]; IL-1B inflam inh: -50*; DT40 TDP1 CPT: inconclusive

What do the screens show for `CCOC(=O)C1=CCN(S(=O)(=O)c2ccccc2Br)C1c1ccccc1` (centres undefined)?
TDP1 cell noCPT: inconclusive; HT1080-NT tox: inconclusive; HT1080 IDH1KD tx: -18%; IL-1B inflam inh: 49; DT40 TDP1 CPT: inconclusive

How did Cc1cccc(NS(=O)(=O)c2cc(C(=O)N3CCCCCC3)ccc2C)c1 do in these assays?
TDP1 cell noCPT: inconclusive; ELG1 repair inh: -4%; HT1080-NT tox: -2%; HT1080 IDH1KD tx: -6%; IL-1B inflam inh: -9; DT40 TDP1 CPT: -27%

How did COc1cc(/C=C(/C#N)C(=O)Nc2ccc(C)cc2)ccc1Oc1nc(Cl)ncc1F do in these assays?
TDP1 cell noCPT: 16µM*; ELG1 repair inh: 4%; HT1080-NT tox: inconclusive; HT1080 IDH1KD tx: inconclusive; IL-1B inflam inh: 0; DT40 TDP1 CPT: 23µM*

Results for COc1ccc(C(=O)Nc2ccccc2C(=O)Nc2cc(C)ccn2)cc1 ?
TDP1 cell noCPT: 18µM*; ELG1 repair inh: inconclusive; HT1080-NT tox: inconclusive; HT1080 IDH1KD tx: inconclusive; IL-1B inflam inh: -23; DT40 TDP1 CPT: inconclusive

What do the screens show for `CCCCNc1sc(S(=O)(=O)CCC)nc1S(=O)(=O)c1ccc(C)cc1`?
TDP1 cell noCPT: 21µM*; DT40 TDP1 CPT: inconclusive

Results for Nc1c(N(Cc2ccco2)C(=O)c2ccccc2F)c(=O)[nH]c(=O)n1Cc1ccccc1 ?
TDP1 cell noCPT: -6%; ELG1 repair inh: 2%; HT1080-NT tox: 2%; HT1080 IDH1KD tx: 2%; IL-1B inflam inh: 6; DT40 TDP1 CPT: 10%

Results for CN1CCN(c2ccc(NC(=O)CSc3nnnn3-c3ccccc3Cl)cc2)CC1 ?
TDP1 cell noCPT: inconclusive; ELG1 repair inh: inconclusive; HT1080-NT tox: 2%; HT1080 IDH1KD tx: 5%; IL-1B inflam inh: 32; DT40 TDP1 CPT: -24%

How did COc1ccc(Br)c(C(=O)Nc2cccc(S(=O)(=O)N3CCOCC3)c2)c1 do in these assays?
TDP1 cell noCPT: inconclusive; ELG1 repair inh: -4%; HT1080-NT tox: -2%; HT1080 IDH1KD tx: 0%; IL-1B inflam inh: 14; DT40 TDP1 CPT: 8%

How did CCc1cc2ccc(OC)cc2nc1SCC(=O)N1CCN(C(=O)c2ccco2)CC1 do in these assays?
TDP1 cell noCPT: -22%; ELG1 repair inh: 21µM*; HT1080-NT tox: inconclusive; HT1080 IDH1KD tx: -1%; IL-1B inflam inh: -6; DT40 TDP1 CPT: inconclusive

How did O=C(NNc1ccccc1Br)C(O)(c1cccc(C(F)(F)F)c1)c1cccc(C(F)(F)F)c1 do in these assays?
TDP1 cell noCPT: 15µM*; ELG1 repair inh: inconclusive; HT1080-NT tox: 21µM*; HT1080 IDH1KD tx: inconclusive; IL-1B inflam inh: -59*; DT40 TDP1 CPT: 29µM*

What do the screens show for `COc1ccc(S(=O)(=O)NCc2ccccn2)cc1NC(=O)c1ccccc1F`?
TDP1 cell noCPT: 2.6µM*; ELG1 repair inh: inconclusive; HT1080-NT tox: 4.6µM*; HT1080 IDH1KD tx: 5.8µM*; IL-1B inflam inh: 33; DT40 TDP1 CPT: 2.3µM*

How did COc1ccccc1CCNC(=O)C(=O)NCC1OCCN1S(=O)(=O)c1ccc([N+](=O)[O-])cc1 (centres undefined) do in these assays?
TDP1 cell noCPT: inconclusive; ELG1 repair inh: 0%; HT1080-NT tox: -1%; HT1080 IDH1KD tx: -3%; IL-1B inflam inh: -11; DT40 TDP1 CPT: inconclusive

Results for Cn1cc(Br)c(C(=O)Nc2ncc(Br)s2)n1 ?
TDP1 cell noCPT: -26%; ELG1 repair inh: inconclusive; HT1080-NT tox: 5%; HT1080 IDH1KD tx: -1%; IL-1B inflam inh: 3; DT40 TDP1 CPT: -7%

Results for Cc1[nH]nc2c1C(C1CC=CCC1)C(C#N)=C(N)O2 (centres undefined) ?
TDP1 cell noCPT: inconclusive; ELG1 repair inh: -3%; HT1080-NT tox: inconclusive; HT1080 IDH1KD tx: inconclusive; IL-1B inflam inh: -112*; DT40 TDP1 CPT: 21µM*

What do the screens show for `N#C/C(=C\c1ccc(O)c([N+](=O)[O-])c1)c1nc2ccccc2s1`?
TDP1 cell noCPT: 16µM*; ELG1 repair inh: -16%; HT1080-NT tox: inconclusive; HT1080 IDH1KD tx: inconclusive; IL-1B inflam inh: 31; DT40 TDP1 CPT: 26µM*

Results for CCOC(=O)N1CCN(S(=O)(=O)c2ccc3c(c2)SC(C)C(=O)N3)CC1 (centres undefined) ?
TDP1 cell noCPT: 9.2µM*; ELG1 repair inh: inconclusive; HT1080-NT tox: -1%; HT1080 IDH1KD tx: -11%; IL-1B inflam inh: 19; DT40 TDP1 CPT: 13µM*

Results for Nc1[nH]c(C(=O)c2ccccc2)c(-c2cccnc2)c1C(=O)NC1CCCCC1 ?
TDP1 cell noCPT: inconclusive; HT1080-NT tox: 13%; HT1080 IDH1KD tx: 6%; IL-1B inflam inh: -15; DT40 TDP1 CPT: -11%

Results for c1ccc(C(c2ccccc2)c2noc(CN3CCC(c4ccncc4)CC3)n2)cc1 ?
TDP1 cell noCPT: inconclusive; ELG1 repair inh: -9%; HT1080-NT tox: -13%; HT1080 IDH1KD tx: -14%; IL-1B inflam inh: -17; DT40 TDP1 CPT: 21µM*

Results for COc1ccc(/C=N/n2cnnc2)cc1Oc1nc(Cl)ncc1F ?
TDP1 cell noCPT: 9%; ELG1 repair inh: -4%; HT1080-NT tox: 19%; HT1080 IDH1KD tx: 9%; IL-1B inflam inh: 11; DT40 TDP1 CPT: 6%

How did O=C(CNS(=O)(=O)c1c(Cl)cccc1Cl)OCc1csc(-c2ccccc2)n1 do in these assays?
TDP1 cell noCPT: -28%; ELG1 repair inh: 28%; HT1080-NT tox: 3%; HT1080 IDH1KD tx: 14%; IL-1B inflam inh: 22; DT40 TDP1 CPT: 6%

Results for O=C(COc1ccc(Cl)cc1)N1CCN(C(=O)c2cccs2)CC1 ?
TDP1 cell noCPT: -27%; ELG1 repair inh: 13%; HT1080-NT tox: 2%; HT1080 IDH1KD tx: -9%; IL-1B inflam inh: -73*; DT40 TDP1 CPT: -16%

High-throughput results (PubChem BioAssay)
